Screen size: about 68,000 compounds; about 2,700 (4%) showed an effect of 50% or more. The entries come from a sample that favours strong results as a whole.
The compounds below were run on Plasmodium berghei (assay: Screen against P. berghei liver stage (PbLuc), transformed with Luciferase, at 2uM). Conditions: tested at 2 uM.
Assay type: functional, HepG2

| SMILES | INHIBITION |
| --- | --- |
| C[C@H](NC(=O)C1CCCC1)c1nc2cc(-c3ccc(F)cc3)ncn2n1 | 39.48% |
| CCc1cc(C(=O)N[C@H]2CN(CCS(C)(=O)=O)C[C@@H]2C2CC2)[nH]n1 | -90.7% |
| CCS(=O)(=O)N1C[C@H]2CC[C@](O)(c3ccc(C)cc3)[C@H]2C1 | 38.23% |
| CC(C)Oc1ncc(C(=O)N2CCCC(C(=O)O)C2)cc1Cl (stereo not drawn) | 0.51% |
| CC(C)CN1CCc2[nH]cnc2C12CCN(C(=O)c1ccc[nH]1)CC2 | 22.43% |
| CCCn1nc(C)c(CNC(=O)C2COc3c(cccc3OC)C2)c1C (stereo not drawn) | 18.57% |
| CCC(=O)N1CCC2(CC1)CC(CC(N)=O)c1ccc(F)cc12 (stereo not drawn) | -10.13% |
| Cn1cnc2c(N3CCCC3)nc(C3CCN(CC4CC4)CC3)cc21 | 25.94% |
| CC1CCCN(Cc2cccc(C(=O)Nc3nccs3)c2)C1 (stereo not drawn) | 63.46% |
| COc1ccccc1Nc1nc2c(s1)C(=O)CN(C(=O)CC(C)C)C2 | 2.6% |
| O=S(=O)(N1CCOCC1)N1CCC(Oc2cnccn2)CC1 | -7.91% |
| Fc1cccc(Cl)c1CN1CCn2c(nnc2C2CC2)C1 | 7.67% |
| COc1ccc(CN2CCC3(CC2)CCN(c2cnn(C)c2)C3=O)cc1 | 65.32% |
| CC(C)OCCCNC(=O)c1c(-n2cnnn2)sc2c1CCCC2 | 49.57% |
| Cc1ccc(S(=O)(=O)NC(=O)C2(c3ccc(F)cc3)CCC2)c(C)c1 | -2.2% |
| N#Cc1cccnc1N1CCN(C(=O)CCC(=O)c2cccs2)CC1 | 53.81% |
| Cn1nc(C(=O)N2CCCC(n3cncn3)C2)ccc1=O (stereo not drawn) | 8.06% |
| CN1[C@@H]2CC[C@H]1CN(C(=O)CCc1csc(N)n1)CC2 | 41.86% |
| CCCNc1cc(-c2c[nH]nc2C2CCN(C(=O)C3CCC3)C2)ccn1 (stereo not drawn) | 87.38% |
| COC(=O)c1ccc(NCc2csc(C)n2)cc1Cl | -37.11% |
| CN(CC(=O)N1CC(C)(C)[C@@](C)(O)C1)Cc1ccncc1 | 32.07% |
| CCN(Cc1cccc2c1OCO2)C(=O)NCCOC | 25.61% |

| SMILES | INHIBITION |
| --- | --- |
| c1cnc(-c2cnc(N3CCSCC3)nc2C2CC2)cn1 | -109.23% |
| CS(=O)(=O)NC[C@]12COC[C@H]1CN(Cc1ccc3c(c1)OCO3)C2 | -6.8% |
| O=C(O)c1cc(C2=CCCCC2)cc(S(=O)(=O)NCc2ccccn2)c1 | 40.88% |
| Cc1ccnc(NC(=O)c2ccc(Br)o2)c1 | 62.51% |
| CN(C)C(=O)CCCS(=O)(=O)Cc1cc(Cl)c2c(c1)OCO2 | 27.5% |
| O=C(c1cscn1)N1CCC2(CN(Cc3ccsc3)C2)C1 | -27.26% |
| O=S(=O)(c1cc(F)cc(F)c1)N1CCC(Oc2ccc(Cl)cn2)CC1 | 20.5% |
| CC(=O)N1CCC2(CC1)CN(C(C)=O)CC21CCNC1=O (stereo not drawn) | 24.36% |
| CN(C)CCN1CCN(C(=O)c2ccn(C)c(=O)c2)CC1 | 5.59% |
| Cc1cc(CNCc2c(C)nn(C)c2N2CCOCC2)no1 | 65.77% |
| Cn1ncc2c1C(COCC1CC1)CN(C(=O)Cc1ccsc1)C2 (stereo not drawn) | 22.16% |
| O=S(=O)(c1cccs1)N1CCN(Cc2nc(-c3ccco3)cs2)CC1 | 29.89% |
| CC(=O)NCCC1CCCCN1S(=O)(=O)c1cccc(F)c1 (stereo not drawn) | 50.91% |
| Cc1nc(C)n(C2CCCN(C(=O)c3ccc(OC(C)C)nc3)C2)n1 (stereo not drawn) | 3.33% |
| NS(=O)(=O)N1CCc2ccc(NC(=O)Cc3ccccc3F)cc21 | 60.14% |
| Cc1nccc([C@@H]2C[C@@H]3CCN(S(=O)(=O)N(C)C)C[C@H]3O2)n1 | 54.16% |
| CC(C)(C)C(=O)NCCC(=O)NC(C)(C)c1ccc2c(c1)OCCO2 | -93.39% |
| c1cc(-c2noc(C3CCC3)n2)cc(N2CCCCC2)n1 | -23.44% |
| CCNC(c1ccc(F)cc1)c1cccnc1 (stereo not drawn) | -49.8% |
| CC(CN(C)C)Nc1nc(O)cc(Cc2ccccc2F)n1 (stereo not drawn) | 21% |
| CC(C(=O)NCCOc1cccc(Cl)c1)n1cncn1 (stereo not drawn) | 56.67% |
| COC[C@H]1CC[C@H]2[C@H](CCN2C(=O)c2ccncc2F)O1 | 39.51% |

| SMILES | INHIBITION |
| --- | --- |
| Cc1cc(NS(=O)(=O)c2ccc(Cl)s2)ccc1-n1cccc1C(=O)O | 31.15% |
| Cn1ccnc1C(=O)N1CCC2(CCN2c2ncccn2)C1 (stereo not drawn) | 6.07% |
| Cc1cn2nc(N3CCCC3C(=O)N3CCN(C)CC3)sc2n1 (stereo not drawn) | 7.67% |
| CCCNC(=O)CN1CCOC(CC)C1 (stereo not drawn) | 60.52% |
| Cc1nc(C2CCCN(C(=O)c3ccc(S(C)(=O)=O)cc3)C2)no1 (stereo not drawn) | -6.56% |
| Cc1nc(N2CCOCC2)nc2c1CCN(Cc1nccn1C)CC2 | 13.25% |
| O=C(COCC(=O)N1CCCCCC1)NCc1cccc(Br)c1 | 50.97% |
| Cc1nc(C(=O)N2CCN(c3ccc(Cl)c(Cl)c3)CC2)cs1 | 23.19% |
| CSC1=Nc2c(cnn2-c2ccc(Cl)cc2)C2=NCCCN12 | -4.43% |
| Cn1cnc2cc(C(=O)N3CCN(CCO)[C@@H]4CS(=O)(=O)C[C@@H]43)ccc21 | 55.36% |
| CC(NCC1CCN(CCO)CC1)c1ccc(Cl)cc1 (stereo not drawn) | 56.49% |
| CSCCC(NC(N)=O)C(=O)NCc1c(C)nn(-c2ccccc2)c1C (stereo not drawn) | -58.01% |
| CC1CN(S(=O)(=O)c2ccc(C(=O)NCC(F)F)cc2)CCCO1 (stereo not drawn) | 9.21% |
| OC1(CNc2ccc(Br)cn2)CCOCC1 | -58.79% |
| Cc1nc(C)c(C(=O)N2CCCC(n3ccnc3C)C2)s1 (stereo not drawn) | 45.49% |
| CCN(C)S(=O)(=O)N(CC)Cc1cccc(-c2ccncc2)c1 | 21.24% |
| Cc1cc(N2CCCC(c3nncn3C3CC3)C2)ncn1 (stereo not drawn) | -23.49% |
| CC(C)(CO)CCCNC(=O)NC1(c2ccccc2F)CC1 | -3.66% |
| CN(Cc1cnn(C)c1)C(=O)C1COc2ccccc2C1 (stereo not drawn) | -11.77% |
| O=C(NCCNc1ncccn1)C1CC(=O)N(Cc2ccccn2)C1 (stereo not drawn) | 35.65% |
| CSc1ncccc1C(=O)NCCC(O)c1ccco1 (stereo not drawn) | 14.45% |
| O=S(=O)(c1cccnc1)N1C[C@H]2CC[C@@H](C1)N(Cc1ccccc1)C2 | -11.31% |

| SMILES | INHIBITION |
| --- | --- |
| CC(=O)N[C@H]1C[C@@H](c2nc(-c3ccc4c(c3)OCO4)no2)N(C)C1 | 57.31% |
| CCCc1nc(NCc2c(C)nn(CCC)c2C)c2cnn(C)c2n1 | 32.53% |
| Cn1ccc(C(=O)N2CCC3(CCN3c3ncccn3)C2)n1 (stereo not drawn) | 53.38% |
| COc1ccc(CN2CCC3(CC2)CCN(CC2CC2)C3=O)cc1 | -0.64% |
| CCC(=O)Nc1ccc2c(c1)C1(CCOCC1)CN2CCF | -24.5% |
| Cc1cc(C)cc(NC(=O)Nc2c(O)c3ccccc3oc2=O)c1 | 19.49% |
| N#Cc1cccc(N2CCCC3(CN(C(=O)NC4CC4)CCO3)C2)c1 (stereo not drawn) | 6.36% |
| CCN(CC)S(=O)(=O)c1csc(C(=O)N2CCC(C(N)=O)CC2)c1 | 14.27% |
| Cn1c(CO)cnc1SC1CCCN(c2ccccc2F)C1=O (stereo not drawn) | 15.82% |
| COc1cccc(CN2CCCC3(CCN(C(=O)c4ccco4)C3)C2)c1 (stereo not drawn) | 8.37% |
| CCCN(C(=O)c1cc2c([nH]c1=O)CCCC2=O)C1CCCCC1 | 22% |
| CCOc1cccc2c1OCC(C(=O)NS(=O)(=O)c1ccc(Cl)cc1)=C2 | 30.91% |
| Cc1cc(N2Cc3cnn(CCO)c3C2)nc(-c2ccccc2O)n1 | 53.55% |
| CCN1CCCC1CN(Cc1cc[nH]n1)CC1CCN(CCOC)CC1 (stereo not drawn) | 18.63% |
| CC(CCNC(=O)NCCc1ccc(S(N)(=O)=O)cc1)c1ccccc1 (stereo not drawn) | 23.76% |
| CN(C)CC(=O)N1C[C@H]2CCC[C@@]2(COc2ccccn2)C1 | 19.44% |
| CNc1cc2c(nn1)CCN(C(=O)c1ccc3c(c1)CCC3)C2 | 29.12% |
| Cc1ccc(-n2ncc(C(=O)N(C)C3CCN(C)CC3)c2N)cc1C | -11.1% |
| NC(=O)CN1CC2(CCC1=O)CCN(Cc1cc(F)ccc1Cl)CC2 | 23.7% |
| Cc1cccc(C2(NCCCS(C)(=O)=O)CCCC2)c1 | 36.28% |
| Cc1nc(CN2CC(Cc3ccccc3)CC2=O)no1 (stereo not drawn) | -12.68% |
| COc1ccc(-n2ncc(C(C)NC3CCSCC3)c2C)cc1 (stereo not drawn) | -62.99% |

| SMILES | INHIBITION |
| --- | --- |
| Cn1cc(C2COC3(CCN(C(=O)Cc4ccccc4)CC3)C2)cn1 (stereo not drawn) | 2.27% |
| Cc1ccnc(C2(C)CCCN2S(=O)(=O)c2cccnc2)n1 (stereo not drawn) | -0.7% |
| CN(Cc1ccco1)C[C@H]1OC[C@@H]2CN(c3ncc(F)cn3)CC[C@@H]21 | 17.89% |
| COCCNC(=O)CCNc1ccc(Cl)cn1 | 33.64% |
| c1ncn(Cc2nnc(C3CCN(C4CCOCC4)CC3)n2C2CC2)n1 | -33.43% |
| CC(=O)N1CCC2(CC1)CN(CC(C)C)CC21CCNC1=O (stereo not drawn) | 63.35% |
| O=C(CNC(=O)Nc1c(F)cccc1Oc1ccccc1)NC1CC1 | -40.7% |
| COc1ccc(Cl)cc1C(C(=O)O)N(C)Cc1ccon1 (stereo not drawn) | -35.07% |
| Cc1ccc(C(CNCc2nccn2C)N2CCOCC2)s1 (stereo not drawn) | 69.82% |
| Cc1cc(NC(=O)c2ccc(CN3CC[C@H](O)C3)cc2)ccc1F | 82.91% |
| COCC1CN(C(=O)c2ccnnc2)Cc2c1cnn2C (stereo not drawn) | 6.57% |
| CN(C)[C@@H]1C[C@@H](CO)N(C(=O)Nc2cccc(F)c2F)C1 | -57.1% |
| OCCOc1ccc(NCc2cccc3cccnc23)cn1 | 67.44% |
| Cc1cc(C[C@@H]2COC[C@H]2NCc2ccc(C)c(C)c2)on1 | 53.24% |
| COc1cc(Cl)ccc1C(=O)NCc1n[nH]c(C)n1 | 29.39% |
| Cc1nc(NCCc2noc(C3CCCO3)n2)c2sccc2n1 (stereo not drawn) | 49.63% |
| CCO[C@@H]1CC[C@H]2[C@H]1OCCN2C(=O)CC1=CCCCC1 | -32.82% |
| CSc1nnc(C2CCN(C(=O)N3CCCC3)CC2)n1C | 5.83% |
| Cc1occc1C(=O)N1CCC2(CCN(Cc3ccccn3)C2=O)C1 (stereo not drawn) | 49.25% |
| CN1CCC(c2nc3ccc(-c4cccc(F)c4)cn3n2)CC1 | 20.41% |

From ChEMBL document CHEMBL4513216, “Probing the Open Global Health Chemical Diversity Library for Multistage-Active Starting Points for Next-Generation Antimalarials” (ACS Infect Dis, 2020)
